Measurements from PMC11062922 (Nature Chemical Biology, 2023).
Like-named read-outs stand apart in the source and are kept apart here.

Experiments:
Details in all cases: read-out: apparent Kd, n = 1
[1] = system: MAP2K1
[2] = system: MAP3K5
[3] = system: MAPK10
[4] = compound concentrations:100 nM and 1000 nM (sheet 'Lestaurtinib' of Supplementary Table 1),run:Lestaurtinib_02584_R2,Plate:MR017
[5] = compound concentrations:100 nM and 1000 nM (sheet 'Lestaurtinib' of Supplementary Table 1),run:Lestaurtinib_02584_R3,Plate:MR017
[6] = compound concentrations:100 nM and 1000 nM (sheet 'Lestaurtinib' of Supplementary Table 1),run:Lestaurtinib_02601_R1,Plate:MR018
[7] = compound concentrations:100 nM and 1000 nM (sheet 'Lestaurtinib' of Supplementary Table 1),run:Lestaurtinib_02606_R1,Plate:MR019
[8] = compound concentrations:100 nM and 1000 nM (sheet 'Lestaurtinib' of Supplementary Table 1),run:Lestaurtinib_02724_R1,Plate:MR021
[9] = compound concentrations:100 nM and 1000 nM (sheet 'Lestaurtinib' of Supplementary Table 1),run:Lestaurtinib_02741_R1,Plate:MR023
[10] = compound concentrations:100 nM and 1000 nM (sheet 'Lestaurtinib' of Supplementary Table 1),run:Lestaurtinib_02765_R3,Plate:MR026
[11] = compound concentrations:100 nM and 1000 nM (sheet 'Lestaurtinib' of Supplementary Table 1),run:Lestaurtinib_02766_R3,Plate:MR027
[12] = compound concentrations:100 nM and 1000 nM (sheet 'Lestaurtinib' of Supplementary Table 1),run:Lestaurtinib_02768_R3,Plate:MR028
[13] = compound concentrations:100 nM and 1000 nM (sheet 'Lestaurtinib' of Supplementary Table 1),run:Lestaurtinib_02795_R2,Plate:MR022
[14] = compound concentrations:100 nM and 1000 nM (sheet 'Lestaurtinib' of Supplementary Table 1),run:Lestaurtinib_03172_R3,Plate:MR031
[15] = compound concentrations:100 nM and 1000 nM (sheet 'Lestaurtinib' of Supplementary Table 1),run:Lestaurtinib_03260_R1,Plate:MR033
[16] = compound concentrations:100 nM and 1000 nM (sheet 'Lestaurtinib' of Supplementary Table 1),run:Lestaurtinib_03260_R3,Plate:MR033
[17] = compound concentrations:100 nM and 1000 nM (sheet 'Lestaurtinib' of Supplementary Table 1),run:Lestaurtinib_02367_R1,Plate:MR003
[18] = compound concentrations:100 nM and 1000 nM (sheet 'Lestaurtinib' of Supplementary Table 1),run:Lestaurtinib_02407_R1,Plate:MR005
[19] = compound concentrations:100 nM and 1000 nM (sheet 'Lestaurtinib' of Supplementary Table 1),run:Lestaurtinib_02407_R2,Plate:MR005
[20] = compound concentrations:100 nM and 1000 nM (sheet 'Lestaurtinib' of Supplementary Table 1),run:Lestaurtinib_02422_R2,Plate:MR006
[21] = compound concentrations:100 nM and 1000 nM (sheet 'Lestaurtinib' of Supplementary Table 1),run:Lestaurtinib_02437_R1,Plate:MR007
[22] = compound concentrations:100 nM and 1000 nM (sheet 'Lestaurtinib' of Supplementary Table 1),run:Lestaurtinib_02437_R2,Plate:MR007
[23] = compound concentrations:100 nM and 1000 nM (sheet 'Lestaurtinib' of Supplementary Table 1),run:Lestaurtinib_02473_R1,Plate:MR010

Substance: Lestaurtinib
- potency estimated from few doses ([1]; compound concentrations:100 nM and 1000 nM (sheet 'Lestaurtinib' of Supplementary Table 1),run:Lestaurtinib_02572_R1,Plate:MR015): 1430 nM
- potency estimated from few doses ([1]; compound concentrations:100 nM and 1000 nM (sheet 'Lestaurtinib' of Supplementary Table 1),run:Lestaurtinib_02577_R3,Plate:MR016): 1750 nM
- potency estimated from few doses [1, 4]: 1720 nM
- potency estimated from few doses [1, 5]: 1990 nM
- potency estimated from few doses [1, 6]: 876 nM
- potency estimated from few doses [1, 7]: 884 nM
- potency estimated from few doses [1, 8]: 1600 nM
- potency estimated from few doses ([1]; compound concentrations:100 nM and 1000 nM (sheet 'Lestaurtinib' of Supplementary Table 1),run:Lestaurtinib_02724_R2,Plate:MR021): 2070 nM
- potency estimated from few doses ([1]; compound concentrations:100 nM and 1000 nM (sheet 'Lestaurtinib' of Supplementary Table 1),run:Lestaurtinib_02724_R3,Plate:MR021): 1610 nM
- potency estimated from few doses [1, 9]: 2060 nM
- potency estimated from few doses ([1]; compound concentrations:100 nM and 1000 nM (sheet 'Lestaurtinib' of Supplementary Table 1),run:Lestaurtinib_02741_R3,Plate:MR023): 1320 nM
- potency estimated from few doses ([1]; compound concentrations:100 nM and 1000 nM (sheet 'Lestaurtinib' of Supplementary Table 1),run:Lestaurtinib_02748_R1,Plate:MR024): 1440 nM
- potency estimated from few doses ([1]; compound concentrations:100 nM and 1000 nM (sheet 'Lestaurtinib' of Supplementary Table 1),run:Lestaurtinib_02748_R3,Plate:MR024): 1400 nM
- potency estimated from few doses ([1]; compound concentrations:100 nM and 1000 nM (sheet 'Lestaurtinib' of Supplementary Table 1),run:Lestaurtinib_02752_R2,Plate:MR025): 1510 nM
- potency estimated from few doses ([1]; compound concentrations:100 nM and 1000 nM (sheet 'Lestaurtinib' of Supplementary Table 1),run:Lestaurtinib_02765_R2,Plate:MR026): 1620 nM
- potency estimated from few doses [1, 10]: 1670 nM
- potency estimated from few doses ([1]; compound concentrations:100 nM and 1000 nM (sheet 'Lestaurtinib' of Supplementary Table 1),run:Lestaurtinib_02766_R1,Plate:MR027): 964 nM
- potency estimated from few doses [1, 11]: 1540 nM
- potency estimated from few doses [1, 12]: 2210 nM
- potency estimated from few doses [1, 13]: 771 nM
- potency estimated from few doses ([1]; compound concentrations:100 nM and 1000 nM (sheet 'Lestaurtinib' of Supplementary Table 1),run:Lestaurtinib_02802_R1,Plate:MR029): 1900 nM
- potency estimated from few doses ([1]; compound concentrations:100 nM and 1000 nM (sheet 'Lestaurtinib' of Supplementary Table 1),run:Lestaurtinib_02896_R1,Plate:MR030): 803 nM
- potency estimated from few doses [1, 14]: 823 nM
- potency estimated from few doses ([1]; compound concentrations:100 nM and 1000 nM (sheet 'Lestaurtinib' of Supplementary Table 1),run:Lestaurtinib_03252_R1,Plate:MR032): 1540 nM
- potency estimated from few doses [1, 15]: 1210 nM
- potency estimated from few doses [1, 16]: 2310 nM
- potency estimated from few doses ([2]; compound concentrations:100 nM and 1000 nM (sheet 'Lestaurtinib' of Supplementary Table 1),run:Lestaurtinib_02364_R1,Plate:MR002): 938 nM
- potency estimated from few doses [2, 17]: 1240 nM
- potency estimated from few doses ([2]; compound concentrations:100 nM and 1000 nM (sheet 'Lestaurtinib' of Supplementary Table 1),run:Lestaurtinib_02381_R1,Plate:MR004): 987 nM
- potency estimated from few doses ([2]; compound concentrations:100 nM and 1000 nM (sheet 'Lestaurtinib' of Supplementary Table 1),run:Lestaurtinib_02381_R2,Plate:MR004): 926 nM
- potency estimated from few doses ([2]; compound concentrations:100 nM and 1000 nM (sheet 'Lestaurtinib' of Supplementary Table 1),run:Lestaurtinib_02381_R3,Plate:MR004): 826 nM
- potency estimated from few doses [2, 18]: 1600 nM
- potency estimated from few doses [2, 19]: 1350 nM
- potency estimated from few doses [2, 20]: 1150 nM
- potency estimated from few doses [2, 21]: 1460 nM
- potency estimated from few doses [2, 22]: 983 nM
- potency estimated from few doses ([2]; compound concentrations:100 nM and 1000 nM (sheet 'Lestaurtinib' of Supplementary Table 1),run:Lestaurtinib_02438_R2,Plate:MR008): 1370 nM
- potency estimated from few doses ([2]; compound concentrations:100 nM and 1000 nM (sheet 'Lestaurtinib' of Supplementary Table 1),run:Lestaurtinib_02438_R3,Plate:MR008): 1530 nM
- potency estimated from few doses ([2]; compound concentrations:100 nM and 1000 nM (sheet 'Lestaurtinib' of Supplementary Table 1),run:Lestaurtinib_02443_R1,Plate:MR009): 1310 nM
- potency estimated from few doses ([2]; compound concentrations:100 nM and 1000 nM (sheet 'Lestaurtinib' of Supplementary Table 1),run:Lestaurtinib_02443_R2,Plate:MR009): 1410 nM
- potency estimated from few doses [2, 23]: 969 nM
- potency estimated from few doses ([2]; compound concentrations:100 nM and 1000 nM (sheet 'Lestaurtinib' of Supplementary Table 1),run:Lestaurtinib_02473_R2,Plate:MR010): 1430 nM
- potency estimated from few doses ([2]; compound concentrations:100 nM and 1000 nM (sheet 'Lestaurtinib' of Supplementary Table 1),run:Lestaurtinib_02473_R3,Plate:MR010): 858 nM
- potency estimated from few doses ([2]; compound concentrations:100 nM and 1000 nM (sheet 'Lestaurtinib' of Supplementary Table 1),run:Lestaurtinib_02482_R1,Plate:MR011): 1460 nM
- potency estimated from few doses ([2]; compound concentrations:100 nM and 1000 nM (sheet 'Lestaurtinib' of Supplementary Table 1),run:Lestaurtinib_02482_R2,Plate:MR011): 1890 nM
- potency estimated from few doses ([2]; compound concentrations:100 nM and 1000 nM (sheet 'Lestaurtinib' of Supplementary Table 1),run:Lestaurtinib_02487_R1,Plate:MR012): 1210 nM
- potency estimated from few doses ([2]; compound concentrations:100 nM and 1000 nM (sheet 'Lestaurtinib' of Supplementary Table 1),run:Lestaurtinib_02566_R1,Plate:MR014): 946 nM
- potency estimated from few doses ([2]; compound concentrations:100 nM and 1000 nM (sheet 'Lestaurtinib' of Supplementary Table 1),run:Lestaurtinib_02572_R3,Plate:MR015): 1620 nM
- potency estimated from few doses ([2]; compound concentrations:100 nM and 1000 nM (sheet 'Lestaurtinib' of Supplementary Table 1),run:Lestaurtinib_02577_R1,Plate:MR016): 1360 nM
- potency estimated from few doses [2, 4]: 1300 nM
- potency estimated from few doses [2, 5]: 1360 nM
- potency estimated from few doses [2, 6]: 1700 nM
- potency estimated from few doses ([2]; compound concentrations:100 nM and 1000 nM (sheet 'Lestaurtinib' of Supplementary Table 1),run:Lestaurtinib_02601_R2,Plate:MR018): 1460 nM
- potency estimated from few doses [2, 7]: 1440 nM
- potency estimated from few doses ([2]; compound concentrations:100 nM and 1000 nM (sheet 'Lestaurtinib' of Supplementary Table 1),run:Lestaurtinib_02606_R3,Plate:MR019): 1350 nM
- potency estimated from few doses ([2]; compound concentrations:100 nM and 1000 nM (sheet 'Lestaurtinib' of Supplementary Table 1),run:Lestaurtinib_02624_R1,Plate:MR020): 1440 nM
- potency estimated from few doses ([2]; compound concentrations:100 nM and 1000 nM (sheet 'Lestaurtinib' of Supplementary Table 1),run:Lestaurtinib_02624_R2,Plate:MR020): 998 nM
- potency estimated from few doses [2, 8]: 998 nM
- potency estimated from few doses [2, 9]: 916 nM
- potency estimated from few doses ([2]; compound concentrations:100 nM and 1000 nM (sheet 'Lestaurtinib' of Supplementary Table 1),run:Lestaurtinib_02765_R1,Plate:MR026): 1490 nM
- potency estimated from few doses [2, 10]: 1830 nM
- potency estimated from few doses ([2]; compound concentrations:100 nM and 1000 nM (sheet 'Lestaurtinib' of Supplementary Table 1),run:Lestaurtinib_02766_R2,Plate:MR027): 1150 nM
- potency estimated from few doses [2, 11]: 942 nM
- potency estimated from few doses ([2]; compound concentrations:100 nM and 1000 nM (sheet 'Lestaurtinib' of Supplementary Table 1),run:Lestaurtinib_02768_R1,Plate:MR028): 1150 nM
- potency estimated from few doses [2, 12]: 923 nM
- potency estimated from few doses [2, 13]: 1340 nM
- potency estimated from few doses ([2]; compound concentrations:100 nM and 1000 nM (sheet 'Lestaurtinib' of Supplementary Table 1),run:Lestaurtinib_02802_R3,Plate:MR029): 687 nM
- potency estimated from few doses ([2]; compound concentrations:100 nM and 1000 nM (sheet 'Lestaurtinib' of Supplementary Table 1),run:Lestaurtinib_03172_R1,Plate:MR031): 1310 nM
- potency estimated from few doses [2, 14]: 1570 nM
- potency estimated from few doses [2, 15]: 1750 nM
- potency estimated from few doses ([2]; compound concentrations:100 nM and 1000 nM (sheet 'Lestaurtinib' of Supplementary Table 1),run:Lestaurtinib_03260_R2,Plate:MR033): 1460 nM
- potency estimated from few doses [2, 16]: 1580 nM
- potency estimated from few doses ([3]; compound concentrations:100 nM and 1000 nM (sheet 'Lestaurtinib' of Supplementary Table 1),run:Lestaurtinib_02339_R2,Plate:MR001): 617 nM
- potency estimated from few doses ([3]; compound concentrations:100 nM and 1000 nM (sheet 'Lestaurtinib' of Supplementary Table 1),run:Lestaurtinib_02339_R3,Plate:MR001): 1150 nM
- potency estimated from few doses ([3]; compound concentrations:100 nM and 1000 nM (sheet 'Lestaurtinib' of Supplementary Table 1),run:Lestaurtinib_02364_R2,Plate:MR002): 618 nM
- potency estimated from few doses ([3]; compound concentrations:100 nM and 1000 nM (sheet 'Lestaurtinib' of Supplementary Table 1),run:Lestaurtinib_02364_R3,Plate:MR002): 801 nM
- potency estimated from few doses [3, 17]: 1620 nM
- potency estimated from few doses ([3]; compound concentrations:100 nM and 1000 nM (sheet 'Lestaurtinib' of Supplementary Table 1),run:Lestaurtinib_02367_R3,Plate:MR003): 623 nM
- potency estimated from few doses [3, 18]: 932 nM
- potency estimated from few doses [3, 19]: 763 nM
- potency estimated from few doses ([3]; compound concentrations:100 nM and 1000 nM (sheet 'Lestaurtinib' of Supplementary Table 1),run:Lestaurtinib_02407_R3,Plate:MR005): 1460 nM
- potency estimated from few doses ([3]; compound concentrations:100 nM and 1000 nM (sheet 'Lestaurtinib' of Supplementary Table 1),run:Lestaurtinib_02422_R1,Plate:MR006): 575 nM
- potency estimated from few doses [3, 20]: 964 nM
- potency estimated from few doses ([3]; compound concentrations:100 nM and 1000 nM (sheet 'Lestaurtinib' of Supplementary Table 1),run:Lestaurtinib_02422_R3,Plate:MR006): 609 nM
- potency estimated from few doses [3, 21]: 865 nM
- potency estimated from few doses [3, 22]: 838 nM
- potency estimated from few doses ([3]; compound concentrations:100 nM and 1000 nM (sheet 'Lestaurtinib' of Supplementary Table 1),run:Lestaurtinib_02443_R3,Plate:MR009): 798 nM
- potency estimated from few doses [3, 23]: 970 nM
